From PubChem BioAssay (NCATS) come the findings set out here.

Inconclusive results are not listed. Values without a mark were called inactive. Active and inactive are the calls of the source. Calls come from the whole dose curve; as a rule, active = well fitted cell-killing curve with a large enough effect; inconclusive = small, poorly fitted or top-dose-only effect, or effect the other way; inactive = flat fitted curve, though single readings scatter.

Common to all, as to test: Primary qHTS to identify gynecologic anti-cancer compounds using libraries of approved drugs and bioactive compounds (AID 1345084); note: nearly all actives have a fitted effect of over 55% in size
On the technique in general: qHTS replaces the single test concentration by a dilution series.

For test [1], the system named is C33A. The note with it: Gynecologic cancer cell panel viability, ATPlite luminescence, 48 h; series mostly up to 57.5 µM. In short, it runs like this: (§1)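 In this quantitative HTS, cell killing is estimated from loss of ATP-dependent luciferase light. Cells see five compound concentrations over a 48 h exposure.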
Background: In ATP-based viability assays light output follows the ATP content of the culture.

For test [2], the system named is CAOV3. The note with it: Gynecologic cancer cell panel viability, ATPlite luminescence, 48 h; series mostly up to 57.5 µM. In short, it runs like this: as §1
Test [3] deals with CASKI. Conditions: Gynecologic cancer cell panel viability, ATPlite luminescence, 48 h; series mostly up to 57.5 µM. In a few lines:
as §1

For test [4], the system named is Es-2. Conditions: Gynecologic cancer cell panel viability, ATPlite luminescence, 48 h; series mostly up to 57.5 µM. In a few lines: as §1
The subject of test [5] is HeLa. Conditions: Gynecologic cancer cell panel viability, ATPlite luminescence, 48 h; series mostly up to 57.5 µM. In short, it runs like this:
as §1

Test [6] deals with Hek293T. Conditions: Gynecologic cancer cell panel viability, ATPlite luminescence, 48 h, control line for the selectivity index; series mostly up to 57.5 µM. In short, it runs like this:
as §1

Test [7] deals with JEG-3. Conditions: Gynecologic cancer cell panel viability, ATPlite luminescence, 48 h; series mostly up to 57.5 µM. In a few lines:
as §1

Test [8] deals with OV90. The note with it: Gynecologic cancer cell panel viability, ATPlite luminescence, 48 h; series mostly up to 57.5 µM. In a few lines: as §1
The test system of test [9] is PA-1. Conditions: Gynecologic cancer cell panel viability, ATPlite luminescence, 48 h; series mostly up to 57.5 µM. In short, it runs like this:
as §1

Test [10] relates to SKOV3. The note with it: Gynecologic cancer cell panel viability, ATPlite luminescence, 48 h; series mostly up to 57.5 µM. In a few lines: as §1
In test [11] the test system is Tov-21-G. The note with it: Gynecologic cancer cell panel viability, ATPlite luminescence, 48 h; series mostly up to 57.5 µM. In a few lines: as §1
Test [12] relates to Tov112D. Conditions: Gynecologic cancer cell panel viability, ATPlite luminescence, 48 h; series mostly up to 57.5 µM. In a few lines:
as §1
% is set by controls: 0 for no effect and ±100 for the full control effect; potency is the fitted concentration of half-maximal effect.

As for `COc1ccc(C[C@H](N)C(=O)N[C@@H]2[C@H](O)[C@H](n3cnc4c(N(C)C)ncnc43)O[C@@H]2CO)cc1`, the Potency in test [1] is 3.16 µM (active); in [2] it was 1.58 µM (active); in test [3], 2.24 µM (active); in test [4] it was 2.51 µM (active); in test [5], 1.26 µM (active); in [6], 2.24 µM (active). In addition, the Potency in [7] is 3.55 µM (active); in test [8] it was 7.94 µM (active); in test [9], 1 µM (active); in test [10], 2.82 µM (active); in test [11], 4.47 µM (active); in test [12], 1.78 µM (active).
Consider `CC(C)(O[C@@H]1O[C@H](CO)[C@@H](O)[C@H](O)[C@H]1O)C(OC(=O)/C=C\c1ccc(O)cc1)C(=O)OCc1ccc(O[C@@H]2O[C@H](CO)[C@@H](O)[C@H](O)[C@H]2O)cc1` (stereo not given in full), for which the Potency result in test [1], in test [2], in [3], in test [4], in [5] and in [6] was “inactive” throughout. The Potency entry in test [7], in test [8], in test [9], in test [10], in [11] and in test [12] was “inactive” in each case.
Regarding `C=C1C(O)CC2C(C(=O)O)=COC(O[C@@H]3O[C@H](COC(=O)/C=C/c4ccc(O)cc4)[C@@H](O)[C@H](O)[C@H]3O)C12` (stereo not given in full), the Potency entry in test [1], in test [2], in test [3], in [4], in [5] and in [6] was “inactive” in each case. The Potency result in [7], in [8], in test [9], in test [10], in [11] and in test [12] was “inactive” throughout.
For the molecule `COc1cc(C)c(C(=O)Oc2cc(C)c(C(=O)Oc3cc(C)c(C(=O)NC(C)C(=O)O)c(O)c3)c(O[C@@H]3O[C@H](CO)[C@@H](O)[C@H](O)[C@H]3OC(C)=O)c2)c(OC)c1` (stereo not given in full), the Potency result in [1], in test [2], in test [3], in test [4], in [5] and in test [6] was “inactive” throughout. Besides, the Potency entry in [7], in test [8], in test [9], in [10], in test [11] and in [12] was “inactive” throughout.
On to `C=C1CCC2C(C)(C(=O)OC)CCCC2(C)C1CCC(C)CC(=O)O` (stereo not given), for which the Potency entry in test [1], in test [2], in test [3], in test [4], in test [5] and in test [6] was “inactive” in each case. The Potency entry in [7], in test [8], in test [9], in test [10], in [11] and in test [12] was “inactive” each time.
Regarding `Cc1cc(C)cc(C(=O)NOCCCCCC(=O)NO)c1`, the Potency in [1] was 3.98 µM (active); in test [2] it was 8.91 µM (active); in test [3] it was 7.08 µM (active); in test [4], 3.16 µM (active); in [5], 3.16 µM (active); in [6] it was 3.55 µM (active). In addition, the Potency in test [7] was 3.16 µM (active); in test [8] it was 3.98 µM (active); in test [9] it was 0.891 µM (active); in [10] it was 3.16 µM (active); in test [11], 8.91 µM (active); in [12] it was 3.55 µM (active).
As to `OC[C@H]1O[C@@H](OCCc2ccc(O)cc2)[C@H](O[C@@H]2OC[C@](O)(CO)[C@H]2O)[C@@H](O)[C@@H]1O`, the Potency entry in test [1], in test [2], in test [3], in test [4], in test [5] and in test [6] was “inactive” in each case. Moreover, the Potency result in [7], in test [8], in test [9], in test [10], in test [11] and in [12] was “inactive” throughout.
As for `C[C@@H]1O[C@@H](O[C@H]2[C@H](O[C@H]3[C@H](O)[C@@H](C(=O)O)O[C@@H](O[C@H]4CC[C@@]5(C)C(CC[C@]6(C)C5CC[C@]57OC[C@@]8(CCC(C)(C)CC85)[C@H](O)C[C@]76C)C4(C)C)[C@@H]3O[C@@H]3O[C@H](CO)[C@@H](O[C@@H]4OC[C@@H](O)[C@H](O)[C@H]4O)[C@H](O)[C@H]3O)O[C@H](CO)[C@H](O)[C@@H]2O)[C@H](O)[C@H](O)[C@H]1O` (stereo not given in full), the activity change, negative = cytotoxicity in test [1] is -0.321% [at 6.55 µM]; in [2] it was 1.86% [at 6.55 µM]; in [3], 3.57% [at 6.55 µM]; in test [4] it was -2.01% [at 6.55 µM]; in test [5], 1.31% [at 6.55 µM]; in [6] it was 4.69% [at 6.55 µM]. The activity change, negative = cytotoxicity is 1.85% [at 6.55 µM] in test [7]; -19.1% [at 6.55 µM] in test [8]; 5.43% [at 6.55 µM] in [9]; 0% [at 6.55 µM] in test [10]; -4.6% [at 6.55 µM] in test [11]; 10.2% [at 6.55 µM] in [12].
On to `C=C(CO[C@@H]1O[C@H](CO[C@@H]2OC[C@](O)(CO)[C@H]2O)[C@@H](O)[C@H](O)[C@H]1O)C1Cc2cc(C(C)=O)ccc2O1` (stereo not given in full), for which the Potency entry in test [1], in test [2], in test [3], in [4], in test [5] and in test [6] was “inactive” in each case. Further, the Potency entry in test [7], in test [8], in test [9], in test [10], in test [11] and in test [12] was “inactive” each time.
Take `CC1=CC(=O)C2C(C)(C)CCC[C@]2(C)[C@H]1CO` (stereo not given in full): the Potency result in [1], in test [2], in [3], in test [4], in test [5] and in test [6] was “inactive” each time. Moreover, the Potency result in [7], in [8], in test [9], in test [10], in [11] and in test [12] was “inactive” in each case.
